Measured values reported in article PMC5540273 (PLoS ONE, 2017).

Tests used:
Conditions in all cases: concentration: 1 μM, replicates: in singlicate; n = 1
CDC2L2 = test system: CDC2L2
CDC2L5 = test system: T1, CDC2L5
T1 construct: gene CDK13

CDK11 = test system: T2, CDK11
T2 construct: gene CDK19

CDK2 = test system: CDK2
CDK3 = test system: CDK3
CDK4-cyclinD1 = test system: CDK4-cyclinD1
CDK4-cyclinD3 = test system: CDK4-cyclinD3
CDK4 = test system: CDK4
CDK5 = test system: CDK5
CDK7 = test system: CDK7
CDK8 = test system: CDK8
CDK9 = test system: CDK9
CDKL1 = test system: CDKL1
CDKL2 = test system: CDKL2
CDKL3 = test system: CDKL3
CDKL5 = test system: CDKL5
CHEK1 = test system: CHEK1
CHEK2 = test system: CHEK2
CIT = test system: CIT
CLK1 = test system: CLK1
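Further: KINOMEscan kinase panel screen.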

| Compound | %Inh (CDC2L2) [%] | %Inh (CDC2L5) [%] | %Inh (CDK11) [%] | %Inh (CDK2) [%] | %Inh (CDK3) [%] | %Inh (CDK4-cyclinD1) [%] | %Inh (CDK4-cyclinD3) [%] | %Inh (CDK4) [%] | %Inh (CDK5) [%] | %Inh (CDK7) [%] | %Inh (CDK8) [%] | %Inh (CDK9) [%] | %Inh (CDKL1) [%] | %Inh (CDKL2) [%] | %Inh (CDKL3) [%] | %Inh (CDKL5) [%] | %Inh (CHEK1) [%] | %Inh (CHEK2) [%] | %Inh (CIT) [%] | %Inh (CLK1) [%] |
| --- | --- | --- | --- | --- | --- | --- | --- | --- | --- | --- | --- | --- | --- | --- | --- | --- | --- | --- | --- | --- |
| Cl.Cl.NCC(C(=O)Nc1cc(Br)c(-c2ccnc3[nH]ccc23)s1)c1ccccc1 (stereo not shown) [GSK1269851] | 4 | 0 | 17 | 0 | 5 | 0 | 2 | 15 | 0 | 24 | 0 | 3 | 20 | 51 | 0 | 0 | 0 | 0 | 99 | 63 |
| COC(=O)Nc1nc2cc(Oc3ccc(NC(=O)Nc4cc(C(F)(F)F)ccc4F)cn3)ccc2[nH]1.Cl.Cl [GW681170] | 18 | 69 | 98.1 | 16 | 7 | 7 | 0 | 50 | 0 | 94.1 | 100 | 0 | 29 | 98.3 | 56 | 0 | 0 | 24 | 100 | 42 |
| CN(C)S(=O)(=O)c1cc(-c2ccc3nccc(-c4cccc(S(N)(=O)=O)c4)c3c2)cnc1N [GSK1669921] | 3 | 0 | 54 | 0 | 9 | 0 | 0 | 0 | 0 | 58 | 35 | 0 | 77 | 25 | 0 | 12 | 100 | 0 | 16 | 57 |
| Cl.c1ccc(-c2ccc3c(Nc4ccc5[nH]ccc5c4)ccnc3c2)nc1 [GW440138] | 7 | 0 | 4 | 0 | 0 | 27 | 0 | 35 | 0 | 0 | 45 | 0 | 0 | 7 | 0 | 0 | 0 | 34 | 0 | 20 |
| O=C(Nc1ccccc1F)NC1CCN(c2ccnc(Nc3ccc(F)cc3)n2)CC1 [GSK1379800] | 34 | 0 | 9 | 0 | 0 | 2 | 0 | 28 | 0 | 0 | 51 | 0 | 0 | 17 | 0 | 0 | 0 | 0 | 0 | 9 |
| CCn1c(-c2nonc2N)nc2c(C#CC(C)(C)O)nc(OC[C@H](N)c3ccccc3)cc21 [GSK943949] | 0 | 2 | 0 | 0 | 0 | 0 | 8 | 0 | 9 | 5 | 4 | 0 | 0 | 0 | 0 | 12 | 0 | 0 | 61 | 24 |
| c1ccc(-c2cnc3nccnn23)cc1 [AH20685] | 18 | 0 | 0 | 0 | 2 | 0 | 0 | 0 | 0 | 0 | 49 | 0 | 11 | 0 | 0 | 8 | 0 | 0 | 0 | 4 |
| Nc1n[nH]c2cnc(-c3ccccc3)cc12 [SB-642124] | 0 | 0 | 0 | 0 | 9 | 23 | 47 | 27 | 0 | 22 | 0 | 53 | 1 | 58 | 0 | 0 | 0 | 0 | 19 | 69 |
| COCCOCCOc1cc2ncc3c4ccc(C#N)cc4[nH]c3c2cc1OC | 19 | 0 | 0 | 12 | 15 | 0 | 39 | 0 | 7 | 99.7 | 1 | 0 | 56 | 7 | 0 | 0 | 55 | 57 | 98.2 | 84 |
| Nc1ncc(-c2cccnc2)c2scc(-c3ccc4c(c3)CCN4C(=O)Cc3ccccc3)c12 [GSK683281] | 8 | 0 | 45 | 0 | 21 | 0 | 0 | 14 | 9 | 0 | 36 | 0 | 26 | 29 | 0 | 7 | 18 | 0 | 49 | 36 |
| Cc1ccc(C(=O)Nc2ccc(Nc3ccnc4cc(-c5nccs5)ccc34)cc2O)cc1.Cl [GW494702] | 0 | 0 | 0 | 94.4 | 8 | 39 | 0 | 43 | 0 | 9 | 23 | 0 | 0 | 28 | 2 | 0 | 4 | 33 | 36 | 1 |
| NCCCC(NC(=O)c1cc(Br)c(-c2ccnc3[nH]ccc23)s1)c1ccccc1.O=C(O)C(F)(F)F.O=C(O)C(F)(F)F (stereo not shown) [GSK1287544] | 0 | 0 | 45 | 0 | 10 | 0 | 2 | 5 | 6 | 4 | 27 | 4 | 0 | 40 | 0 | 0 | 0 | 0 | 90 | 51 |
| Cc1ccc(C)c(NC(=O)NC2CCN(c3ccnc(Nc4ccc(F)cc4)n3)C2)c1 (stereo not shown) [GSK1379720] | 0 | 0 | 57 | 0 | 10 | 37 | 0 | 35 | 0 | 0 | 21 | 0 | 1 | 35 | 0 | 0 | 0 | 0 | 0 | 23 |
| O=C(Nc1cccc(-c2nn3ncccc3c2-c2ccnc(Nc3ccccc3)n2)c1)c1c(F)cccc1F [GSK198271] | 18 | 0 | 0 | 0 | 8 | 0 | 0 | 0 | 0 | 0 | 0 | 4 | 3 | 30 | 0 | 6 | 5 | 0 | 29 | 27 |
| CC(=O)N1CCN(c2ccc(Nc3nccc(-c4sc(C(C)C)nc4-c4cccc(NS(=O)(=O)c5cccc(Cl)c5)c4)n3)cn2)CC1 [GSK1660437] | 0 | 21 | 0 | 97.1 | 98.6 | 79 | 4 | 76 | 100 | 59 | 7 | 68 | 31 | 99 | 0 | 73 | 1 | 0 | 71 | 11 |
| CN1CCN(Cc2cccc(-c3ccc4c(Nc5ccc(Oc6ccccc6)cc5)ccnc4c3)c2)CC1 [GW578342] | 16 | 0 | 0 | 0 | 2 | 0 | 0 | 34 | 0 | 5 | 30 | 0 | 0 | 0 | 0 | 0 | 0 | 38 | 11 | 11 |
| FC(F)(F)c1ccc(/C=C/c2cncnc2Nc2ccc3[nH]c(Cc4ccccc4)nc3c2)cc1 [GW709199] | 0 | 6 | 10 | 0 | 50 | 23 | 0 | 6 | 0 | 0 | 64 | 0 | 42 | 38 | 0 | 0 | 0 | 18 | 55 | 23 |
